Laboratory results as given in the supplement of paper PMC11732987, “Enantioselective OTUD7B fragment discovery through chemoproteomics screening and high-throughput optimisation” (Communications Chemistry, 2025).

How the values were obtained:
Assay in all cases: log2 ratio of Biotin-Ahx-Ub-VS probe labelling (fragment/DMSO); higher = less target engagement (more negative = stronger competition), active = hit call of the paper (q ≤ 0.05, log2 ratio ≤ -1)
Settings in all cases: compound concentration: 200 uM; treatment time: 3 h
USP16 = USP16 (UniProt Q9Y5T5)
Sequence of USP16 (Q9Y5T5 whole entry, looked up, the tested form may be a part): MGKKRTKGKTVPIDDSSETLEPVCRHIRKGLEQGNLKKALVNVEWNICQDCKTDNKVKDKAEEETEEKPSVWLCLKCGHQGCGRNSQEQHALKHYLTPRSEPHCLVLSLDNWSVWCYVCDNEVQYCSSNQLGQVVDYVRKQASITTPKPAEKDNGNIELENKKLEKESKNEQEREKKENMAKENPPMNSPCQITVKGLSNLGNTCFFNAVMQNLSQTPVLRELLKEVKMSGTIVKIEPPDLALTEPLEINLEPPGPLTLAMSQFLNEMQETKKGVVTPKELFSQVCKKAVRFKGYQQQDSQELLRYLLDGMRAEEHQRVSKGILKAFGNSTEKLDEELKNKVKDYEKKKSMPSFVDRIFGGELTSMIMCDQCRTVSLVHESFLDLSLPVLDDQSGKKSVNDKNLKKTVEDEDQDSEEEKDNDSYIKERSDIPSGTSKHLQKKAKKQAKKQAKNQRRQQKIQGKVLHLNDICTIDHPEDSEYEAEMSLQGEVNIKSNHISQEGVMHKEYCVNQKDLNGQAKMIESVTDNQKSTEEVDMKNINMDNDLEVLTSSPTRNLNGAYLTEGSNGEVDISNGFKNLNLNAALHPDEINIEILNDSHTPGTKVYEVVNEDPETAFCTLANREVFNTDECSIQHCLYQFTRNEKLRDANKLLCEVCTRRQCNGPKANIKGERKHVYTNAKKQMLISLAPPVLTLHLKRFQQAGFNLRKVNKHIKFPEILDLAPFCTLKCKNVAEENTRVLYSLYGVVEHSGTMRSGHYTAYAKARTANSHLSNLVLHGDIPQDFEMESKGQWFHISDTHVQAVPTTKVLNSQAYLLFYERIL
In short: (§1)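 Global-median-normalised Spectronaut label-free quantities were compared by unpaired t-test, and values are average log2 ratios of fragment over vehicle. Only proteins with ≥2 unique peptides were used. HEK293T lysate (495 µg per sample) was treated in triplicate with fragment at 200 µM or vehicle for 3 h and then with Biotin-Ahx-Ub-VS at 0.5 µM final for 1 h. Labelled DUBs were then NeutrAvidin-enriched, digested with LysC and trypsin, and run by diaPASEF LC-MS/MS.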

USP19 = target: T1, USP19 (UniProt O94966)
T1 sequence (whole entry): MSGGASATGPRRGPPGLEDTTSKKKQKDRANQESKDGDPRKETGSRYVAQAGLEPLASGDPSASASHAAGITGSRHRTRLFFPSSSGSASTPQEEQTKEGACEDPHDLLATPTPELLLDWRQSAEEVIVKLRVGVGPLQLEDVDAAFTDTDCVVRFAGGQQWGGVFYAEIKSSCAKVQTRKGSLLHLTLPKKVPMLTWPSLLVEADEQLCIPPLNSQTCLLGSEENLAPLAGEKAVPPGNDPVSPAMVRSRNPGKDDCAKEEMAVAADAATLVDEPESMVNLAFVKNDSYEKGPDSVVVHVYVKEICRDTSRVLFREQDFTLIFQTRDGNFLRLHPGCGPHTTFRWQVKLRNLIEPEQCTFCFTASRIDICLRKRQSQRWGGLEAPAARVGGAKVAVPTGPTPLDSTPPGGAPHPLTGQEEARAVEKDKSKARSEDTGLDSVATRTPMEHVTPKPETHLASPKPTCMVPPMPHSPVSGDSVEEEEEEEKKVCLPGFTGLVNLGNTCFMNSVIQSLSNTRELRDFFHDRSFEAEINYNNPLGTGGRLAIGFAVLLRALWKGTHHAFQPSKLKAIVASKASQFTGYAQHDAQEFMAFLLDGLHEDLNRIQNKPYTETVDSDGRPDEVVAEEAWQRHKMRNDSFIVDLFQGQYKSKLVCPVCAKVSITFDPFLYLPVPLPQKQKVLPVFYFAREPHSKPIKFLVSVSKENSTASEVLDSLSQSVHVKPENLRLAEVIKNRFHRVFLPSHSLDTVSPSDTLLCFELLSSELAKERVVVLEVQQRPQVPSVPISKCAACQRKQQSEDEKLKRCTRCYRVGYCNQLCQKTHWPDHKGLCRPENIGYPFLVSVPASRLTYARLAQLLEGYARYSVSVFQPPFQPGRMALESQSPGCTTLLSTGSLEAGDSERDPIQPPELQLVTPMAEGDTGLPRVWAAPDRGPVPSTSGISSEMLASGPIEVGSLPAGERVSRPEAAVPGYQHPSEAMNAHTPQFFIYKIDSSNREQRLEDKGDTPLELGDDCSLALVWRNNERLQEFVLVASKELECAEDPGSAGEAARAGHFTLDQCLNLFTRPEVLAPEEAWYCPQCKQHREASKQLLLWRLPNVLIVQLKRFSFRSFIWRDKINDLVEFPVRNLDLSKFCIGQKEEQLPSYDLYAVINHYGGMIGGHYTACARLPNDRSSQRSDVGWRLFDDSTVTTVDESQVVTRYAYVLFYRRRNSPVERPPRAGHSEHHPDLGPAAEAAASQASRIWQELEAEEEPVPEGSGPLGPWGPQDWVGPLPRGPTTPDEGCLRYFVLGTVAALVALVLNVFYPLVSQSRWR
In short: as §1

USP24 = USP24 (UniProt Q9UPU5)
Sequence of USP24 (Q9UPU5 whole entry): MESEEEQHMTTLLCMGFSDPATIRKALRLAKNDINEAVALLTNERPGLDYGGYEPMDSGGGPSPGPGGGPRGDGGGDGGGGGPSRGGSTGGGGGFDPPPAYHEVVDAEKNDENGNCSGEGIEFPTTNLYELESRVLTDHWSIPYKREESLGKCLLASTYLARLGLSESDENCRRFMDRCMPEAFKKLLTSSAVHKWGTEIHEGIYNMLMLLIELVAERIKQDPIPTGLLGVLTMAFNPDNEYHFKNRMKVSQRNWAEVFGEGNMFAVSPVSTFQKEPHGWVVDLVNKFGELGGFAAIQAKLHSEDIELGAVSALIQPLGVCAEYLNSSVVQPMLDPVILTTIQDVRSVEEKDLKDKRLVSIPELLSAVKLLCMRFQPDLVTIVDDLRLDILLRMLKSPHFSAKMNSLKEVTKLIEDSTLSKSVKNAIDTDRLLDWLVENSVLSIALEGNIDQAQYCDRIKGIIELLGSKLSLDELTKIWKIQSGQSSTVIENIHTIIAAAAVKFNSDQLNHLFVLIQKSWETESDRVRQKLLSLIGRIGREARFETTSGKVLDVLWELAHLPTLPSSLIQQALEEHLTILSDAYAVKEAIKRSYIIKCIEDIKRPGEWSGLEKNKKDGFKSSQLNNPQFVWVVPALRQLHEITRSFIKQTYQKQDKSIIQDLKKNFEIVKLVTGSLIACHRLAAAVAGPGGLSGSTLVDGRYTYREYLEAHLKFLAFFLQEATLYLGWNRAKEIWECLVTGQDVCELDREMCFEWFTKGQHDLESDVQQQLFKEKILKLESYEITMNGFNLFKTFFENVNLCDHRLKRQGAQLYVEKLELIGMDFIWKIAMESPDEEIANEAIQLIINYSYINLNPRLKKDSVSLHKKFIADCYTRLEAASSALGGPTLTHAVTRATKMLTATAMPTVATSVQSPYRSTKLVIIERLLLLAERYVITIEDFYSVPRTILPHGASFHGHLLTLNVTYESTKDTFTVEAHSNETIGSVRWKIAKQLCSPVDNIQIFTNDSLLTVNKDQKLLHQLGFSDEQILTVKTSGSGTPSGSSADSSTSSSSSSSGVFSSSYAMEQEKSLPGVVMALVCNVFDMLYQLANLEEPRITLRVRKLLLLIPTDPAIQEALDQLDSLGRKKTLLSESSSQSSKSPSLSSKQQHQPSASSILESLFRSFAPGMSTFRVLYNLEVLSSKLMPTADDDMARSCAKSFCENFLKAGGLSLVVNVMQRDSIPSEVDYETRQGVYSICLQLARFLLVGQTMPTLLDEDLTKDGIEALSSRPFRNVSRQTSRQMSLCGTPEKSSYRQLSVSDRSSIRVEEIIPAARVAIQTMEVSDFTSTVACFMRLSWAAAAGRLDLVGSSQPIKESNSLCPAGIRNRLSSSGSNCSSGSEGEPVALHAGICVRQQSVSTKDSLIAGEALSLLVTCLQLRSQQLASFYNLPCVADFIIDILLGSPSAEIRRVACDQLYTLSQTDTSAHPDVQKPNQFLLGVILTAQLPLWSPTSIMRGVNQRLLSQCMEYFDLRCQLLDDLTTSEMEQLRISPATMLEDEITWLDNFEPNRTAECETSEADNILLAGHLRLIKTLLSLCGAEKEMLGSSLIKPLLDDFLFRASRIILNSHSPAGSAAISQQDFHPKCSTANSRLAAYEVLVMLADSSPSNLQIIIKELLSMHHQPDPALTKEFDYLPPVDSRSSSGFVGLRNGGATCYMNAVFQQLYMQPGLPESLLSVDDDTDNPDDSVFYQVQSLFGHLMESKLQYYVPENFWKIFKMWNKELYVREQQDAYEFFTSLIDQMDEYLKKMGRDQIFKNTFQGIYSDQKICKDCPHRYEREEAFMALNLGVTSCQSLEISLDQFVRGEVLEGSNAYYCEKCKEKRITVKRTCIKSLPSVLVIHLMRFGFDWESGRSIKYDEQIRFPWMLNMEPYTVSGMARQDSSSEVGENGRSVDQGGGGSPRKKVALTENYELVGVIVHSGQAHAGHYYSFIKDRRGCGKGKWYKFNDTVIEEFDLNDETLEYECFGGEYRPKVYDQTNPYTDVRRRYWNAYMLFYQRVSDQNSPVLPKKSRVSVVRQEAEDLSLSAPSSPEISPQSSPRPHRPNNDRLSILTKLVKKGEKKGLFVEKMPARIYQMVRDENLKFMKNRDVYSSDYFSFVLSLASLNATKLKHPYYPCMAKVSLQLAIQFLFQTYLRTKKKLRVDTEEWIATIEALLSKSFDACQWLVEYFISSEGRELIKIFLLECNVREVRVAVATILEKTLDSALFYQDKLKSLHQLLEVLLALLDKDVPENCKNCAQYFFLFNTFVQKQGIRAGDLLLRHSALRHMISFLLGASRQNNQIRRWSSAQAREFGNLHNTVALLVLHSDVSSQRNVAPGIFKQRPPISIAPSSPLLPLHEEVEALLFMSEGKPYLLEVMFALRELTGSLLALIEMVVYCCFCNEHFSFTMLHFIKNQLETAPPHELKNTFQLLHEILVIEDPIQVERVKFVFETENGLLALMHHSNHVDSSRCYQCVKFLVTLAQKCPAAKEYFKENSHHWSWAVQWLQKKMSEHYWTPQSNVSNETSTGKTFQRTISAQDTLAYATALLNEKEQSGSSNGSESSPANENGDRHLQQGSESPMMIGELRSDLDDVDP
In short: as §1

USP25 = target: T2, USP25 (UniProt Q9UHP3)
T2 sequence (whole entry): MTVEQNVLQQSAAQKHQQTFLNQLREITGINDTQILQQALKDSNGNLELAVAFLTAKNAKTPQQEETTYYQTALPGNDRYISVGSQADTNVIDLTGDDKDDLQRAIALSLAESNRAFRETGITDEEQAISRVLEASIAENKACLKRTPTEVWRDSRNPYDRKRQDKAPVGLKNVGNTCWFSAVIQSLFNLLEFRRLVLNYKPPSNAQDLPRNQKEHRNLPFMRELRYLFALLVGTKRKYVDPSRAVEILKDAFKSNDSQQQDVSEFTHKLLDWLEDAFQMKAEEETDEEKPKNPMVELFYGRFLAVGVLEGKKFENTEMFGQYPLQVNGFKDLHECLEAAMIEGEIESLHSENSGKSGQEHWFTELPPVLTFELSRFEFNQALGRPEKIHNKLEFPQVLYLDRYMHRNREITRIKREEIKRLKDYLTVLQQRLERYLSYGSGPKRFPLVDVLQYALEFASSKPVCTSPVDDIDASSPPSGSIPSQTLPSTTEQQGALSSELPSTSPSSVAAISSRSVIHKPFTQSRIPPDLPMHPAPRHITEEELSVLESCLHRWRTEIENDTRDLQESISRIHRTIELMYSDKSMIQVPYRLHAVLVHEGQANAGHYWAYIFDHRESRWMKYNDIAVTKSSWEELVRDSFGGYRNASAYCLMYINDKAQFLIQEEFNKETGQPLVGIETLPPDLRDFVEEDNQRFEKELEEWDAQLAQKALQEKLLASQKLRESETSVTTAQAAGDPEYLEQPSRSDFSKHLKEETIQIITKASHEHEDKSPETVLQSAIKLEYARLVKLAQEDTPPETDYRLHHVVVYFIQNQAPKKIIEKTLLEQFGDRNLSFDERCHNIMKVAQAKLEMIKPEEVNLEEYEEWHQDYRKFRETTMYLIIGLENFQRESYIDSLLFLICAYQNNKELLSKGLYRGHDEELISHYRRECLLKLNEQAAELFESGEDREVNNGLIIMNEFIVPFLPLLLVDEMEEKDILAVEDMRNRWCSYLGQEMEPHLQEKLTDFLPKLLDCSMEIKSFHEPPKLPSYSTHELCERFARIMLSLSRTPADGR
In short: as §1

USP28 = target: T3, USP28 (UniProt Q96RU2)
T3 sequence (whole entry): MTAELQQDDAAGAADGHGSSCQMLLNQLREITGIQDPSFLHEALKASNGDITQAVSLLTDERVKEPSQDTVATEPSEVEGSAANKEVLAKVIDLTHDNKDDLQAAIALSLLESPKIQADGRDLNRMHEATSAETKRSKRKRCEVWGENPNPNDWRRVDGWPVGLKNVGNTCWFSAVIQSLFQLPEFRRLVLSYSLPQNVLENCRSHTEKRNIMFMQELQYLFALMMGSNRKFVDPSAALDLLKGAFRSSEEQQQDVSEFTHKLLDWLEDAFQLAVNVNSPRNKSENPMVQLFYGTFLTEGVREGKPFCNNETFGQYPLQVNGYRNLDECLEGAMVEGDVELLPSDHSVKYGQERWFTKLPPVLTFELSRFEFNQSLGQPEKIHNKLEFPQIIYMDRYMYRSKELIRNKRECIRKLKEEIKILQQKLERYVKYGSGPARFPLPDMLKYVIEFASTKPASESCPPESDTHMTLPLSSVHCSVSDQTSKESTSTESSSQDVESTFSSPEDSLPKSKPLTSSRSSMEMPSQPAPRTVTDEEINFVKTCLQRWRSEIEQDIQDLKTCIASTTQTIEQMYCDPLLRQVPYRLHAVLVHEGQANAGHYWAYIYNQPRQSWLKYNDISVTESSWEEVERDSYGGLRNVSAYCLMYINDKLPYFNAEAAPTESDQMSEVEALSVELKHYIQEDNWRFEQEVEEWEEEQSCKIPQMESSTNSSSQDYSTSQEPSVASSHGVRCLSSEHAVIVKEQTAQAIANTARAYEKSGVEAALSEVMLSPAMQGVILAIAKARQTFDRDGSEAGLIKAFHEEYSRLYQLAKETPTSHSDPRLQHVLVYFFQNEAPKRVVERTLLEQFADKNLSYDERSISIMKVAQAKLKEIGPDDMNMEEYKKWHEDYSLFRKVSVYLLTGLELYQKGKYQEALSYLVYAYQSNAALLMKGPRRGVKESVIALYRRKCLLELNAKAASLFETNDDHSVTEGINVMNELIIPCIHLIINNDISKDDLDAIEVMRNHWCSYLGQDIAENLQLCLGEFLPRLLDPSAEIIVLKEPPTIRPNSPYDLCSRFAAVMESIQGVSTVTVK
In short: as §1

Measured: log2 ratio of Biotin-Ahx-Ub-VS probe labelling

Cl.O=C(CCl)N1CCCC(c2ncc[nH]2)C1 (stereo not given)
inactive: USP16 -0.216 | USP19 -0.0532 | USP24 -0.108 | USP25 -0.511 | USP28 -0.212
